Test results reported in PubChem BioAssay (NCATS).
Results filed as inconclusive are left out. Values without a mark were called inactive. The source made the active and inactive calls. The call rests on the fitted dose curve; in most records, active means well fitted inhibition curve with a large enough effect; inconclusive means small, poorly fitted or top-dose-only effect; inactive means flat fitted curve, though single readings scatter.

The compounds below were run on Zika virus NS2B-NS3 protease (assay: Primary screen GU AMC qHTS for Zika virus inhibitors (AID 1347154; further: nearly all actives have a fitted effect of over 70% in size;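 on activity change, negative = inhibition: 0% = no-inhibitor control and -100% = no-enzyme control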)). Conditions: Zika NS2B-NS3 unlinked protease, AMC fluorogenic substrate; series mostly up to 54.1 µM; activity change, negative = inhibition: at the top concentration.
Outline: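 Unlinked Zika NS2B hydrophilic domain–NS3 protease complex at 25 nM in 10 mM Tris-HCl pH 8.0, 0.01% Tween 20, with an AMC peptide substrate. Fluorescence change (340/450 nm) over 15 min at room temperature, normalized to controls, fitted to 4-parameter Hill.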
Potency means the concentration at half of the fitted maximal effect.

Going from `CCC1(CC)C(=O)C=CNC1=O` to `CN1C(=O)NC(=O)C(C)(C2=CCCCC2)C1=O` (configuration not stated), the “activity change, negative = inhibition” value rises from -2.01% to -0.912%.

Compared with `CC(C)c1c(CN(C)C(C)Cc2ccccc2)n(C)n(-c2ccccc2)c1=O` (configuration not stated), `CC(Cc1ccccc1)N(C)Cc1ccco1` (configuration not stated) is lower in “activity change, negative = inhibition” value: -1.15% for the first, -2.79% for the second.

Going from `CCc1cc2c(s1)-n1c(C)nnc1CN=C2c1ccccc1Cl` to `O=C1CN=C(c2ccccc2)c2cc([N+](=O)[O-])ccc2N1`, the “activity change, negative = inhibition” value falls from 1.2% to -4.17%.

Going from `Oc1ccc(Cl)cc1` to `Clc1ccc(C(c2ccc(Cl)cc2)C(Cl)(Cl)Cl)cc1`, the “activity change, negative = inhibition” value falls from -0.917% to -13.2%.

First: C#C[C@]1(O)CC[C@H]2[C@@H]3CCC4=CC(=O)CC[C@]4(C)[C@H]3CC[C@@]21C
Second: C[C@@H]1CC2=CC(=O)CC[C@@H]2[C@H]2CC[C@@]3(C)[C@@H](CC[C@]3(C)O)[C@@H]21
The “activity change, negative = inhibition” value of the first is higher: 1.45% for the first, -4.05% for the second.

Going from `O=c1oc2ccccc2c(O)c1Cc1c(O)c2ccccc2oc1=O` to `CCN(CCO)CCn1c(Cc2ccccc2)nc2c1c(=O)n(C)c(=O)n2C`, the “activity change, negative = inhibition” value rises from -5.81% to -2.66%.

Compared with `CC(=O)NC1CCSC1=O` (configuration not stated), `C[C@](O)(CS(=O)(=O)c1ccc(F)cc1)C(=O)Nc1ccc(C#N)c(C(F)(F)F)c1` is higher in “activity change, negative = inhibition” value: -1.21% for the first, 5.15% for the second.

First: CNC(C)(C)Cc1ccccc1
Second: Nc1ccccc1
The “activity change, negative = inhibition” value of the first is lower: -1.63% for the first, -1.4% for the second.

Compared with `Clc1ccccc1N1CCNCC1`, `NC1=NC(=O)C(c2ccccc2)O1` (configuration not stated) is higher in “activity change, negative = inhibition” value: 0.141% for the first, 1.16% for the second.

Compared with `C[C@]12CC[C@H]3[C@@H](CC[C@@]45O[C@H]4C(O)=C(C#N)C[C@]35C)[C@H]1CC[C@H]2O`, `CCCCCCCCCC(=O)O[C@H]1CC[C@H]2[C@@H]3CCC4=CC(=O)CC[C@@H]4[C@H]3CC[C@]12C` is higher in “activity change, negative = inhibition” value: -9.87% for the first, -4.52% for the second.

First: CCC1(c2ccccc2)C(=O)N(COC)C(=O)N(COC)C1=O
Second: CCN[C@@H](C)Cc1cccc(C(F)(F)F)c1
The “activity change, negative = inhibition” value of the first is higher: 5.63% for the first, -3.22% for the second.

Compared with `CC(C)(C)NCC(O)c1cc(Cl)c(N)c(C(F)(F)F)c1` (configuration not stated), `CCC(C)C(C)(COC(N)=O)COC(N)=O` (configuration not stated) is lower in “activity change, negative = inhibition” value: 6.22% for the first, -4.69% for the second.

Going from `C[C@H](N)C(=O)c1ccccc1` to `CC(Cc1ccccc1)NCCn1cnc2c1c(=O)n(C)c(=O)n2C` (configuration not stated), the “activity change, negative = inhibition” value rises from 1.33% [at 104 µM] to 3.04% [at 104 µM].

First: COc1ccc2c3c1O[C@H]1[C@H](O)CC[C@H]4[C@@H](C2)N(C)CC[C@@]341
Second: CN1CC[C@]23c4c5ccc(O)c4O[C@H]2[C@@H](O)CC[C@H]3[C@H]1C5
The “activity change, negative = inhibition” value of the first is higher: 3.88% [at 104 µM] for the first, 1.5% [at 104 µM] for the second.

First: CCN[C@H](C)Cc1cccc(C(F)(F)F)c1
Second: COc1cc(CC(C)N)cc(OC)c1OC (configuration not stated)
The “activity change, negative = inhibition” value of the first is lower: 1.36% [at 104 µM] for the first, 4.03% [at 104 µM] for the second.

First: CN1CC[C@]23c4c5ccc(O)c4O[C@H]2[C@@H](O)C=C[C@H]3[C@H]1C5
Second: CN(C)CCc1c[nH]c2cccc(OP(=O)(O)O)c12
The “activity change, negative = inhibition” value of the first is lower: -2.77% [at 104 µM] for the first, 3.52% [at 104 µM] for the second.

In the case of `COc1cc(CCN)cc(OC)c1OC`, the “activity change, negative = inhibition” value is reported as -2.64% [at 104 µM].

For `O=C1c2ccccc2C(=O)c2ccccc21`, the “activity change, negative = inhibition” value was -4.7% [at 25.8 µM].

For `CN1C(=O)COc2c(C(=O)NC3CN4CCC3CC4)cc(Cl)cc21` (configuration not stated), the Potency was “inactive”.
`CCCCC/C=C\C/C=C\C/C=C\C/C=C\CCCC(=O)NCC(=O)O` was tested, and the Potency was 25.6 µM (active).
With `C[C@]12CCC(=O)C=C1CC[C@@H]1[C@@H]2CC[C@]2(C)C(=O)CC[C@@H]12` the Potency was “inactive”.
